Data: PubChem BioAssay (Tox21)
Several values for one entry are separate records, joined by “and”; a condition that tells them apart may be missing. Equal values may be shown once. Records with an inconclusive call do not appear. Activity calls are given as the source filed them. The call rests on the fitted dose curve.

Assay: p53 small molecule agonists, cell-based qHTS assay: qHTS cell viability counter screen (AID 1963581); further: nearly all actives have a fitted effect of over 45% in size
Conditions: p53RE-bla HCT-116 viability, ATP luminescence, 16 h; series mostly up to 66 µM; activity change, negative = cytotoxicity: at the top concentration
From the text: National Center for Advancing Translational Sciences [NCATS]
Division of Preclinical Innovation [DPI]
U.S. Environmental Protection Agency [EPA]
National Institutes of Environmental Health Sciences [NIEHS]
National Toxicology Program [NTP]
U.S. Food and Drug Administration [FDA]
p53, a tumor suppressor protein, is activated following cellular insult, including DNA damage and other cellular stresses. The activation of p53 regulates cell fate by inducing DNA repair, cell cycle arrest, apoptosis, or cellular senescence. The activation of p53, therefore, is a good indicator of DNA damage and other cellular stresses. The CellSensor p53RE-bla HCT-116 cell line (Invitrogen) contains a stably integrated beta-lactamase reporter gene under control of the p53 response elements. The activation of the reporter gene under culture conditions can be detected by fluorescence intensity. This cell line was used to screen the Tox21 compound library in a 1536-well plate format and to identify agonists that activate the p53 signaling pathway. The cytotoxicity of the Tox21 compound library against the p53 RE-bla HCT-116 cell line was tested in parallel by measuring the intra cellular ATP content in the same wells.
Tox21 Assay Protocol Summary:
The p53RE-bla cells were dispensed at 4,000 cells/5 ul/well in 1536-well black wall/clear bottom plates using a Multidrop dispenser. After the assay plates were incubated at a 37 C/5% CO2 incubator for 5 hours, 23 nL of compounds dissolved in DMSO, positive controls or DMSO only was transferred to the assay plate by a pin tool. The plates were incubated at 37 C for 16 hours. After 1 uL of LiveBLAzerTM B/G FRET substrate was added using a Flying Reagent Dispenser, the plates were incubated at room temperature for 2 hours, and fluorescence intensity was measured by an Envision plate reader. For cell viability readout that measures cytotoxicity, 4 ul/well of CellTiter-Glo reagent was added into the assay plates using a Flying Reagent Dispenser. After 30 min incubation at room temperature, the luminescence intensity in the plates was measured using a ViewLux plate reader.
On the % scale 0 is the no-effect control and ±100 the full control effect; potency means the concentration at half of the fitted maximal effect.

Row | SMILES | activity change, negative = cytotoxicity | Potency
1 | O=c1oc2c(O)c(O)cc3c(=O)oc4c(O)c(O)cc1c4c23 | -7.94% [at 13.5 µM] (inactive) | –
2 | O=C(O)c1cc(=O)c2c(OCC(O)COc3cccc4oc(C(=O)O)cc(=O)c34)cccc2o1 | – | inactive
3 | C=CC(=O)OCC(CO)(COC(=O)C=C)COC(=O)C=C | – | 16.3 µM (active) and 10.2 µM (active)
4 | CC1(C)COCN1 | 13.7% (inactive) | –
5 | CC(C)CCO | -3.72% (inactive) | –
6 | N=c1nc(N2CCCCC2)cc(N)n1O | 1.19% [at 30.3 µM] (inactive) | –
7 | CC(S)C(=O)NCC(=O)O (stereo not given) | 5.88% [at 30.3 µM] (inactive) | –
8 | CCCCCC1CCCC(=O)O1 (stereo not given) | -0.0136% (inactive) | –
9 | O=P(O)(OCc1ccccc1)OCc1ccccc1 | 0% (inactive) | –
10 | C=CCOc1cc(Cl)ccc1C(=O)NCCN(CC)CC | 19.7% [at 30.3 µM] (inactive) | –
11 | CO[Si](CCCCl)(OC)OC | 5.98% (inactive) | –
12 | CC(C)CC=O | -10.6% (inactive) | –
13 | C=COCCCC | -1.97% (inactive) | –
14 | CC(C)CC(=O)O | -2.99% (inactive) | –
15 | CCCCCC(=O)O[C@]1(C(C)=O)CC[C@H]2[C@@H]3CCC4=CC(=O)CC[C@]4(C)[C@H]3CC[C@@]21C | – | inactive
16 | CC(=C(CCOC(=O)C(C)C)SSC(CCOC(=O)C(C)C)=C(C)N(C=O)Cc1cnc(C)nc1N)N(C=O)Cc1cnc(C)nc1N | 21.2% [at 30.3 µM] (inactive) | –
17 | C=CC(C)(CCC=C(C)C)OC(=O)CC (stereo not given) | -0.134% (inactive) | –
18 | OC[C@H]1O[C@@H]2O[C@H]3[C@H](O)[C@@H](O)[C@@H](O[C@H]4[C@H](O)[C@@H](O)[C@@H](O[C@H]5[C@H](O)[C@@H](O)[C@@H](O[C@H]6[C@H](O)[C@@H](O)[C@@H](O[C@H]7[C@H](O)[C@@H](O)[C@@H](O[C@H]1[C@H](O)[C@H]2O)O[C@@H]7CO)O[C@@H]6CO)O[C@@H]5CO)O[C@@H]4CO)O[C@@H]3CO | – | inactive
19 | CC(=O)C(C)O (stereo not given) | -12.7% (inactive) | –
20 | O=C(O)C1CCC(C(=O)O)CC1 (stereo not given) | 8.2% (inactive) | –

Row | SMILES | activity change, negative = cytotoxicity | Potency
21 | CN(C)c1cc(NC(=O)CNC(C)(C)C)c(O)c2c1C[C@H]1C[C@H]3[C@H](N(C)C)C(=O)C(C(N)=O)=C(O)[C@@]3(O)C(=O)C1=C2O | 20.5% [at 30.3 µM] (inactive) | –
22 | O=S(=O)(O)c1ccccc1 | – | inactive
23 | CCC(OCCCOC)OC(C)=O (stereo not given) | 8.43% (inactive) | –
24 | Cc1ccc(-c2ccccc2)cc1 | 1.19% (inactive) | –
25 | CCCN1C=CN(C)C1 | – | inactive
26 | c1ccc(SCCSc2ccccc2)cc1 | -6.21% (inactive) | –
27 | CCC/C=C/CO | 8.03% (inactive) | –
28 | CC(C)=C1CC[C@@H](C)CC1=O | 13.4% (inactive) | –
29 | CC(C)c1ccccc1O | -3.45% (inactive) | –
30 | CCCO[Si](OCCC)(OCCC)OCCC | -15.7% (inactive) | –
31 | CC(=O)c1cccc([N+](=O)[O-])c1 | 0% (inactive) | –
32 | COC(=O)C1=C(C)NC(C)=C(C(=O)OCC(C)C)C1c1ccccc1[N+](=O)[O-] (stereo not given) | – | inactive
33 | CC(=O)N(O)CCCCCNC(=O)CCC(=O)N(O)CCCCCNC(=O)CCC(=O)N(O)CCCCCN | -0.311% [at 30.3 µM] (inactive) | –
34 | c1ccc(CCc2ccccc2)cc1 | 1.04% (inactive) | –
35 | C=C(C)C(=O)OCCC(C)OC(=O)C(=C)C (stereo not given) | 9% (inactive) | –
36 | Clc1cccc(Cl)c1NC1=NCCN1 | – | inactive
37 | Cc1ccc(O)c([N+](=O)[O-])c1 | -2.3% (inactive) | –
38 | NCCOCCN | -4.84% (inactive) | –
39 | CN1N=C(C(N)=O)CCC1=O | 11.8% [at 30.3 µM] (inactive) | –
40 | CC(C)OC(C)C | -7.1% (inactive) | –
